# Measured values published in PubChem BioAssay AID2685 (National Center for Advancing Translational Sciences (NCATS), 2010).
# The whole screen tested about 320,000 compounds, of which about 2,100 (0.66%) were called active. About 53% were inconclusive and are not listed. Calls come from the whole dose curve; as a rule, active = well fitted inhibition curve with a large enough effect in the signal ratio, with a control signal flat (not every such curve was filed as active); inconclusive = small, poorly fitted or top-dose-only effect, or effect the other way, or a change in a side signal; inactive = flat fitted curve, though single readings scatter; the % refers to the signal ratio. The entries come from a sample that favours actives as a whole.
# Assay: qHTS Assay for Lipid Storage Modulators in Drosophila S3 Cells;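 for cell number change: cells counted by Cell Tracker Red CMTPX staining in the red channel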; for lipid storage change, negative = inhibition: % is set by controls: 0 for no effect and ±100 for the full control effect
# Details: BODIPY lipid droplet fluorescence, 18-24 h, cells fed with added oleic acid; cell number change: measured here: cell count max response; series mostly up to 46.1 µM; lipid storage change, negative = inhibition: at the top concentration
# Procedure, shortened: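 Drosophila S3 cells loaded with oleic acid (400 uM, as added) and compounds at several concentrations; lipid droplets imaged by 488-nm laser-scanning cytometry, 500–530 nm intensity and object ratio to cell channel. Percent activity normalized to 20 uM Triacsin C.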
# Potency is the fitted concentration of half-maximal effect.
SMILES,Potency,cell number change,"lipid storage change, negative = inhibition",outcome
Cc1csc(NC(=O)c2ccc(Cn3nc(C)c(Br)c3C)o2)n1,7.31 µM (active),-7.94%,,
CCCCN1C(=O)C2NN=C(C(=O)OC)C2C1=O (stereo not drawn),,1.06%,-2.98% (inactive),
COC(=O)CN(c1cccc(OC)c1)S(C)(=O)=O,16.4 µM (active),-6.69%,,
COc1cccc(N2C(=NC(=O)C3CCCCC3)SC3CS(=O)(=O)CC32)c1 (stereo not drawn),,-4.58%,,inactive
Nc1c(N(CCC2=CCCCC2)C(=O)C2CC2)c(=O)[nH]c(=O)n1Cc1ccccc1,,10.2%,-4.29% (inactive),
O=C(OCC(=O)N1CCOCC1)c1c(Cl)ccc(Cl)c1Cl,,,,inactive
COc1ccc(NC(=O)CC2C(=O)N(C)C(=S)N2Cc2ccc3c(c2)OCO3)cc1 (stereo not drawn),,20%,-26.7% (inactive),
O=C(Nc1cccc2ccccc12)c1onc2c1CCCC2,,,,inactive
Cc1cc(OCC(=O)NCc2nc(-c3ccccc3)no2)c(C)cc1Br,,8.52%,7.66% (inactive),
Cc1ccc(NC(=O)CC(NC(=O)c2ccccc2Cl)c2ccccc2)nc1 (stereo not drawn),,12.3%,-13.8% (inactive),
CCOC(=O)C1CCCCN1Cc1ccc(C(F)(F)F)cc1 (stereo not drawn),6.51 µM (active),-25.6%,,
Cc1cc(C)c(NC(=S)N2CCC(N(C)CC3CCCO3)CC2)c(C)c1 (stereo not drawn),25.9 µM (active),6.74%,,
N/C(Cc1ccc([N+](=O)[O-])cc1)=N\OC(=O)c1ccc(Br)o1,,10.2%,6.27% (inactive),
CCc1ccc(NC(=O)c2cc(C)nn2-c2ccccc2)cc1,,2.41%,9.85% (inactive),
COc1ccc(CNC(=O)C(c2ccccc2F)N(C(=O)c2csnn2)C2CC2)cc1 (stereo not drawn),,9.27%,16.9% (inactive),
CC(C)(C)C1CCC(C(=O)Nc2ccc(N3CCOCC3)cc2N2CCOCC2)CC1 (stereo not drawn),0.0731 µM (active),2.76%,,
NC(=O)C1CCN(CC(O)CSc2ccccc2)CC1 (stereo not drawn),,,22.1% (inactive),
O=C(CCNC(=O)c1ccccc1)Nc1nc2ccccc2s1,3.66 µM (active),12%,,
Cc1ccc(SCc2nc3ccccc3n2CC(=O)Nc2c(C)cccc2C)cc1,,5.98%,-6.68% (inactive),
CCOC(=O)C1CCN(C(=O)c2ccc(N(C)S(=O)(=O)c3ccc(OC)cc3)cc2)CC1,,-4.35%,-25.7% (inactive),
COc1ccc(C(=O)NCC(=O)O)cc1,16.4 µM (active),-3.91%,,
CCN(CC)S(=O)(=O)c1cc(NC(=O)CNc2cccc(S(=O)(=O)N3CCOCC3)c2)ccc1C,2.06 µM (active),-23.6%,,
Cc1onc(-c2ccccc2Cl)c1C(=O)N1CCCCCC1,25.9 µM (active),0.806%,,
Cc1ccc(Cl)c(OCCCCN(C)Cc2ccccc2)c1,,-11.3%,-10.2% (inactive),

SMILES,Potency,cell number change,"lipid storage change, negative = inhibition",outcome
Cn1nnnc1SCC(=O)Nc1ccc(Cl)c(S(=O)(=O)N2CCOCC2)c1,,21.3%,-1.86% (inactive),
CC(=O)c1ccccc1C(=O)N1CCCC(CNC(=O)c2ccccc2Cl)C1 (stereo not drawn),,,,inactive
Cc1ccc(C(=O)N2CCN=C2SCc2ccc([N+](=O)[O-])cc2)cc1,,4.98%,15.5% (inactive),
O=[N+]([O-])/C=C/c1cn(Cc2ccc(F)cc2)c2ccccc12,20.6 µM (active),-17.9%,,
COc1ccc2[nH]c(=O)c(CN(Cc3cccnc3)Cc3nnnn3CC3CCCO3)cc2c1 (stereo not drawn),,-7.7%,10.3% (inactive),
Cc1ccccc1-n1ncc2c1CC(C)(C)CC2NC(=O)c1snnc1C (stereo not drawn),,7.34%,2.11% (inactive),
COCCCNCCCOc1ccc(C)cc1Br,,-14.3%,9.41% (inactive),
O=C(CCCCCNC(=O)N1CCn2c1nc1ccccc12)NCc1ccccc1,,11.3%,7.61% (inactive),
CCN(CC)S(=O)(=O)c1cc(C(=O)Nc2cccnc2Cl)ccc1Cl,,,,inactive
COc1ccc(OC(=O)/C=C/c2ccc([N+](=O)[O-])cc2)cc1,,3.89%,-3.13% (inactive),
Cc1cc(Cl)ccc1NC(=S)NCC(C)C,,-2.85%,4.75% (inactive),
CCOC(=O)c1c(-c2ccc(F)cc2)csc1NC(=O)C1CCCO1 (stereo not drawn),,2.19%,-6.46% (inactive),
CN(C)S(=O)(=O)c1ccc(NC(=O)C2CC(=O)N(Cc3ccccc3)C2)cc1 (stereo not drawn),,-10.9%,0.189% (inactive),
CCn1cc(C(=O)N(C)Cc2ccc(OC(F)F)cc2)c(=O)c2ccc(C)nc21,18.4 µM (active),19.2%,,
COC(=O)C1(CCSC)NC(c2ccc(O)cc2)C2C(=O)N(c3ccc4c(c3)OCCO4)C(=O)C21 (stereo not drawn),,9.07%,9.79% (inactive),
COc1ccc(NC(=O)C2CCN(S(=O)(=O)c3cccc4cccnc34)CC2)cc1OC,,-22.5%,-9.44% (inactive),
CC(CN1CCCC(C(N)=O)C1)c1ccccc1 (stereo not drawn),,-8.59%,-19.6% (inactive),
CCC(C)NC(=O)c1c(N)n(/N=C/c2ccccn2)c2nc3ccccc3nc12 (stereo not drawn),,8.8%,16.9% (inactive),
CC(=O)N(C)c1ccc(NC(=O)c2ccco2)cc1,,-3.91%,-5.89% (inactive),
COC(=O)c1cc(OC)c(OC)cc1NC(=S)N1CCN(c2ccccn2)CC1,,-13.1%,5.07% (inactive),
CCOc1ccc(N(C(C)C(=O)NC2CCCCCC2)S(C)(=O)=O)cc1 (stereo not drawn),,,,inactive
Cc1ccc(C)c(CN2CCC(CNC(=O)Nc3ccc(F)c(Cl)c3)CC2)c1,,-7.91%,-20.7% (inactive),
Cn1c2ccccc2c(=O)c2ccc(-c3ccc4c(c3)OCO4)cc21,,-21%,-10.8% (inactive),
